Source: PubChem (Broad Institute)
FGF22 binding = shifts melting point of recombinant human FGF22; activity (Tm shift, normalised), % at 9.99 µM; Q9HCT0; 1.5% of 340,000 active; recombinant FGF22 thermal shift, SYPRO orange fluorescence; percent of sucrose octasulfate shift, DMSO zero;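 active = mean Tm shift, scaled 0 neutral to 100 positive control, at about 1.3% or above, every replicate too, limit read from the data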
Target sequence (Q9HCT0 whole entry, looked up): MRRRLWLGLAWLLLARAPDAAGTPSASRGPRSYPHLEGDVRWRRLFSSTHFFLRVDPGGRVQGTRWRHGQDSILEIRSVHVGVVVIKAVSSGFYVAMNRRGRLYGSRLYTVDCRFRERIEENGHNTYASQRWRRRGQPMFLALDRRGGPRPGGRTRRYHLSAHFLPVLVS
SIRT5 inh = blocks human SIRT5 desuccinylation of peptide; Q9NXA8; 1.1% of 330,000 active; AID 652115; inhibition, % at 15 µM; Purified SirT5, succinyl-peptide AMC, trypsin-coupled fluorescence; in the data active = inhibition above about 15%
Casp6 inh = inhibitors of human caspase-6 | purified caspase-6, Z-VEID-R110 cleavage fluorescence | P55212 | inhibition, % at 12.5 µM | 0.53% of 350,000 active | AID 686996;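 active = mean inhibition across replicates at least about 35%, with every replicate also reaching that limit, limit read from the data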;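 also: 0% = median of neutral control wells and 100% = no fluorescence left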
Target sequence (P55212 24-179 limits assumed): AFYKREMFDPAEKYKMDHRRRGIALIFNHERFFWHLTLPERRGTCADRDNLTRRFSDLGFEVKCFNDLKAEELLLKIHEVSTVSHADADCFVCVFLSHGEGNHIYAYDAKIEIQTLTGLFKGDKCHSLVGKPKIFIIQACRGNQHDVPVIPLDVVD
Target sequence (P55212 194-293 limits assumed): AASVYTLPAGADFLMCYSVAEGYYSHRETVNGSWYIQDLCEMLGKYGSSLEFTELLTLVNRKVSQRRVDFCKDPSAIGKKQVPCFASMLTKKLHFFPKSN
INS-1E GSIS act = primary screen for activators of insulin secretion dependent on glucose, INS-1E cells, GLuc reporter luminescence | INS-1E GLuc reporter insulin secretion, 2-3 h | 0.61% of 370,000 active | activation, % at 16.6 µM | AID 743287;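 active = lowest replicate activation of at least 40%, so every replicate reaches that level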;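 also: 0% = median of neutral control wells and 100% = median of IBMX positive control wells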
ERAP1 HTS inh = ERAP1 (human) enzyme inhibition; Q9NZ08; recombinant ERAP1, Leu-AMC fluorescence, 60 min; inhibition, % at 10.7 µM; 0.15% of 340,000 active; AID 652197;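 active = mean replicate inhibition of at least 30%, or all replicates individually reaching that 30% level; inactive = mean below 30% and not every replicate reaching it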;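 also: 0% = neutral control wells and 100% = L-leucinethiol positive control wells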
An asterisk follows results filed as active; . = no result given. Rows were chosen to be rich in hits. Some 3.3% of all compounds tested hit in one or more screens of this group.

SMILES | FGF22 binding | SIRT5 inh | Casp6 inh | INS-1E GSIS act | ERAP1 HTS inh
c1ccc(CCNc2ccc3nncn3n2)cc1 | 0.2 | -3.2 | -1.5 | . | -0.1
CN1C(=O)c2ccccc2CC12c1ccccc1C(=O)N2C (stereo unspecified) | 43.4* | . | -2.7 | . | 1.5
Cc1ccc(/C=C2/C(=N)N3N=C(CC(=O)N4CCCC4)SC3=NC2=O)o1 | -0.2 | 6.4 | 11.1 | -6.3 | 5.9
O=C(c1[nH]c(C(F)(F)F)nc1-c1ccccc1)N1CCCN(Cc2ccc(F)cc2)CC1 | 0.0 | 28.6* | -3.8 | 9.9 | 6.2
CN(C)C(=O)C[C@H]1CC[C@H]2[C@@H](COC[C@@H](O)CN2C(=O)C2CCCC2)O1 | 0.1 | . | . | 6.6 | .
CC(=O)c1ccc(NC(=S)Nc2ccc(Br)c(Cl)c2)cc1 | 1.4* | . | -1.8 | -3.6 | -4.3
O=C(O)c1cccc(NN=C2c3ccccc3-c3ccccc32)c1 | 1.1 | 6.0 | 19.3 | 9.3 | 3.3
C[C@H](CO)N1C[C@H](C)[C@H](CN(C)Cc2ccc(C(F)(F)F)cc2)Oc2ccc(NS(=O)(=O)c3cccs3)cc2C1=O | -0.7 | 16.5* | -0.2 | -15.5 | -2.1
COc1ccc(CNC(=O)c2cnn3c(C(F)F)cc(C)nc23)cc1 | . | . | . | 79.8* | .
Cc1ccc(NC(=O)C2CCCN(S(=O)(=O)c3cnc[nH]3)C2)c(Br)c1 (stereo unspecified) | -0.5 | . | 0.5 | 4.0 | .
CC(/C=N/NC(=O)c1cccc([N+](=O)[O-])c1)=C\c1ccccc1 | . | . | . | 49.5* | .
O=C(C1CCC1)N1CC[C@H]2[C@H](CO)Nc3ccc(C#Cc4cccc(F)c4)cc3[C@H]21 | -0.2 | 20.5* | -1.9 | -1.4 | 1.4
C[C@@H]1CN([C@@H](C)CO)C(=O)Cc2cc(NC(=O)NC3CCCCC3)ccc2O[C@H]1CN(C)C | -0.2 | -1.4 | 0.5 | 2.8 | 1.5
CN(C)C(=O)C[C@H]1C=C[C@@H](NC(=O)NC2CCCC2)[C@@H](CO)O1 | -0.1 | 0.0 | 0.8 | 6.3 | -0.5
N#C[C@H]1[C@H](c2ccccc2-c2ccccc2F)[C@@H](CO)N1C(=O)c1cccc(F)c1 | 0.1 | 5.9 | 1.6 | -3.2 | 1.4
O=C(CCOc1ccccc1)Nc1ccnn1C1CCN(Cc2ccc(CO)o2)CC1 | 2.5* | -4.2 | -13.5 | 3.6 | -0.1
O=C(O)CSc1ncnc2sc3c(c12)CCCC3 | -0.4 | -4.9 | 7.8 | 0.0 | -2.0
COc1ccc(/C=C2\C(=O)NCC(=O)N2C)cc1 | 0.0 | -0.6 | 0.5 | 5.5 | 86.2*
CCc1cccc(NC(=O)C2CCCN2S(=O)(=O)c2ccc3c(c2)n(C)c(=O)c(=O)n3C)c1 (stereo unspecified) | 0.1 | 2.0 | 0.4 | 45.8* | 4.5
Cc1noc(C)c1NC(=O)Nc1ccc2c(c1)C(=O)N([C@@H](C)CO)C[C@@H](C)[C@@H](CN(C)Cc1ccncc1)OCCCC[C@@H](C)O2 | -0.1 | -1.3 | 0.8 | 26.3 | 1.4
COc1ccccc1-c1cnc2c(Nc3cccc(OC(F)(F)C(F)F)c3)nccn12 | -0.3 | . | -2.4 | 79.3* | -1.4
O=C(C[C@H]1CC[C@H]2[C@@H](COC[C@@H](O)CN2C(=O)Nc2ccc(Cl)c(Cl)c2)O1)NCc1ccc(Cl)c(Cl)c1 | 1.3* | 5.4 | 0.1 | -18.4 | -1.9
CCC(=O)Nc1ccc2c(c1)OC[C@H](C)N(Cc1cccc(F)c1)C[C@@H](C)[C@H](OC)CN(C)C2=O | 0.0 | 19.6* | -3.5 | -28.3 | -2.8
CCOC(=O)c1csc(N)n1 | 0.0 | -2.6 | 1.7 | -5.3 | -2.8
CN(C)CC(=O)Nc1ccc2c(c1)[C@H]1C[C@@H](CC(=O)NCCN3CCCCC3)O[C@H](CO)[C@H]1O2 | -0.3 | -3.3 | 1.3 | 13.2 | -1.2
SMILES | FGF22 binding | SIRT5 inh | Casp6 inh | INS-1E GSIS act | ERAP1 HTS inh
O=C(CSc1nnc2c(Cl)cc(C(F)(F)F)cn12)N(Cc1ccccc1)Cc1ccccc1 | . | . | . | -33.8 | .
COc1cccc(S(=O)(=O)Nc2ccc3c(c2)OC[C@@H](C)N(Cc2ccccc2F)C[C@H](C)[C@H](OC)CN(C)C3=O)c1 | 0.2 | 14.5 | . | -16.9 | .
Cc1ccc(C(=O)CSc2nnc(-c3ccco3)n2C)cc1 | 0.3 | -4.9 | 2.2 | 3.1 | -2.8
CCOC(=O)c1c(C)[nH]c(C)c1C(=O)COC(=O)c1cc(OC)c(OC)cc1OC | 0.0 | 18.9* | -0.6 | 12.0 | -0.8
Cc1cccc(NC(=S)NNC(=O)c2ccccc2Br)c1 | . | . | . | -5.5 | .
COC(=O)c1cc(NC(=O)c2cccs2)ccc1N1CCOCC1 | 43.3* | 1.7 | -0.7 | . | -0.6
CN1CCN(NC(=O)NC2CCCCC2)CC1 | -0.3 | 2.7 | 40.6* | 6.1 | -0.6
CCCCCc1cc(=O)oc2c(C(CCN3CCCCC3)c3ccc4c(c3)OCO4)c(OC)cc(OC)c12 (stereo unspecified) | -0.2 | . | 0.8 | 94.7 | -0.3
CCCC#Cc1cnc2c(c1)C(=O)N([C@@H](C)CO)C[C@@H](C)[C@@H](CN(C)C(=O)CN1CCOCC1)O2 | . | -7.0 | . | -5.3 | .
O=C(O)CCN(Cc1ccccc1)S(=O)(=O)c1ccc(Cl)cc1F | 43.7* | 0.3 | 0.8 | 1.7 | -0.9
N#Cc1c(SCC(=O)Nc2ccc(C(F)(F)F)cc2)sc2c(O)cc(=O)[nH]c12 | 1.0 | 2.4 | 40.6* | -2.6 | -1.8
C[C@H]1CN([C@@H](C)CO)C(=O)Cc2cc(NC(=O)CCCCCC(=O)Nc3ccccc3N)ccc2O[C@@H]1CN(C)Cc1ccc(Oc2ccccc2)cc1 | -0.3 | 28.8* | -4.0 | 14.0 | -0.3
CS(=O)(=O)NCCOc1ccc(S(=O)(=O)NCCOc2ccccc2)cc1 | 0.4 | 1.2 | 0.0 | -7.3 | -1.8
CC(=O)N1CCN(CC(O)COc2ccc(Br)cc2)CC1 (stereo unspecified) | -0.2 | 12.9 | -1.1 | -1.7 | 1.2
COc1ccc(S(=O)(=O)N(C)C[C@H]2OCCCC[C@@H](C)Oc3ccc(NC(=O)Nc4ccc(F)cc4)cc3C(=O)N([C@H](C)CO)C[C@H]2C)cc1 | 0.2 | 16.2* | -0.2 | -18.8 | 0.2
CCN(Cc1ccccc1)S(=O)(=O)CCNC(=O)c1ccccc1 | . | -1.9 | -3.9 | 9.4 | 0.9
COCC(=O)N(C)C[C@@H]1Oc2ncc(C3=CCCC3)cc2C(=O)N([C@@H](C)CO)C[C@H]1C | -0.2 | -0.7 | -0.8 | 29.2 | -2.2
C[C@@H]1CN([C@@H](C)CO)C(=O)c2cc(NS(=O)(=O)c3cccs3)ccc2O[C@H]1CN(C)S(=O)(=O)c1cn(C)cn1 | -0.4 | -1.1 | 0.7 | 20.1 | -3.2
COc1ccccc1OCC(=O)NCC1CCCN(C(=O)c2ccccc2C(C)=O)C1 (stereo unspecified) | -0.2 | 17.2* | 1.6 | 2.5 | 2.7
COc1ccc(/C=N/NC(=O)c2ccco2)cc1Cn1nc(C)c([N+](=O)[O-])c1C | 0.3 | . | -2.8 | -3.3 | -0.8
FC(F)c1nnc2c(Cl)cc(C(F)(F)F)cn12 | 44.2* | -4.0 | -2.5 | 5.6 | -2.1
CCCNC(=O)N(C)C[C@@H]1Oc2ncc(-c3ccc(F)cc3)cc2C(=O)N([C@@H](C)CO)C[C@@H]1C | 0.1 | -1.6 | 3.1 | 4.8 | -0.3
O=C(Cc1n[nH]c(=O)[nH]c1=O)N/N=C/c1ccccc1O | . | . | -13.3 | 20.5 | -0.6
CO[C@@H]1CC[C@@H]2CCOc3ccc(C#N)cc3C(=O)N(C)C[C@H](c3ccccc3)CC(=O)N(C)C[C@@H]1O2 | . | . | . | 6.1 | .
Cc1ccc(S(=O)(=O)Nc2ccc3c(c2)C(=O)N([C@@H](C)CO)C[C@H](C)[C@H](CN(C)S(=O)(=O)c2ccc(F)cc2)OCCCC[C@@H](C)O3)cc1 | -0.6 | 17.6* | 2.1 | 7.0 | -2.4
N#C/C(=C/c1cccn1-c1cccc(C(=O)O)c1)c1ccc(Cl)cc1 | 43.6* | 5.9 | 84.1* | 5.2 | 0.2
